Cell viability, % of control (lower = more cytotoxic) data for 36 compounds are collected here from PubChem BioAssay (NCATS).

The nature of the experiment: High-throughput drug toxicity screening in the BPDCN cell line Gen2.2 (AID 1224824).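 Also: cells exposed to compounds for 48 h before reading.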 The settings on record: Gen2.2 BPDCN cells; at 45.8 µM (top of the series) unless noted. The procedure, abridged:
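Seed 500 exponentially growing Gen2.2 cells/well; add compounds by pin tool; incubate 48 h, 37 °C, 5% CO2; add CellTiter-Glo, 15 min RT; read luminescence. % activity vs DMSO (100%) and bortezomib (0%).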
Take `CCC(=C(CC)c1ccc(O)cc1)c1ccc(O)cc1`: the cell viability, % of control (lower = more cytotoxic) came out at 111%.
The value for `C=C1c2cccc(O)c2C(O)=C2C(=O)[C@@]3(O)C(O)=C(C(N)=O)C(=O)[C@@H](N(C)C)[C@@H]3[C@@H](O)[C@H]12` was 88.8%; that for `CC(=O)NCCC(=O)N[C@@H](CCC(N)=O)C(=O)N[C@@H](CO)C(=O)N[C@@H](CCC(N)=O)C(=O)N[C@@H](CCC(N)=O)C(=O)N[C@H](C(=O)N[C@@H](Cc1ccccc1)C(=O)N[C@]1(C)CCCCCCC=CCCC[C@@](C)(C(=O)N[C@@H](CCC(N)=O)C(=O)N[C@@H](CC(N)=O)C(N)=O)NC(=O)[C@H](CC(C)C)NC(=O)[C@H](CC(C)C)NC(=O)[C@@H](CCCNC(=N)N)NC(=O)[C@H](Cc2c[nH]c3ccccc23)NC(=O)[C@H](CC(C)C)NC(=O)[C@H](CC(N)=O)NC1=O)[C@H](C)O` was 27%.
Take `COc1ccc2cc1Oc1ccc(cc1)C[C@H]1c3cc(c(OC)cc3CCN1C)Oc1c(OC)c(OC)cc3c1[C@H](C2)N(C)CC3`: the cell viability, % of control (lower = more cytotoxic) turned out to be 146%.
The result for `CCC(c1ccc(O)cc1)C(CC)c1ccc(O)cc1` (stereo unspecified) reads 149%; that for `Cc1ccc2c(c1)c1c(n2CCc2ccc(C)nc2)CCN(C)C1`, 163%; that for `CCCCC[C@H](O)C=C[C@H]1[C@H](O)CC(=O)[C@H]1CCCCCCC(=O)O`, 64.6%.
The result for `O=c1[nH]c(=O)n([C@H]2C[C@@H](O)[C@@H](CO)O2)cc1I` reads 138%; that for `Cn1cc(-c2ccc3nnc(Sc4ccc5ncccc5c4)n3n2)cn1`, 121%; that for `Cc1ccc(NC(=O)Nc2cc(C(F)(F)F)ccc2F)cc1Nc1ccc2c(c1)NC(=O)C2=Cc1ccc[nH]1`, 4.16%.
The value for `O=c1[nH]nc(OCCCc2ccc(Cl)cc2)c(NCc2cccnc2)c1Br` was 9.32%.
On to `CC(O)=C(C#N)C(=O)Nc1ccc(C(F)(F)F)cc1`, for which the cell viability, % of control (lower = more cytotoxic) stood at 75%.
The value for `CC(C)Oc1cc(Nc2nc(N[C@@H](C)c3ccc(F)cn3)ncc2Cl)[nH]n1` was 93%; that for `CCC(=O)OCC(=O)[C@@]1(OC(=O)CC)[C@@H](C)C[C@@H]2[C@H]3CCC4=CC(=O)C=C[C@]4(C)[C@@]3(F)[C@@H](O)C[C@@]21C` was 17.4%.
Turning to `CCOC(=O)[C@@H](N)CCC(=O)N[C@@H](CSCc1ccccc1)C(=O)N[C@@H](C(=O)OCC)c1ccccc1`, the cell viability, % of control (lower = more cytotoxic) worked out at 39.6%.
On to `COc1ccnc(CS(=O)c2nc3ccc(OC(F)F)cc3[nH]2)c1OC` (stereo unspecified), for which the cell viability, % of control (lower = more cytotoxic) amounted to 282%.
On to `COc1ccc(CCN(C)CCCOc2ccc(S(=O)(=O)c3[nH]c4ccccc4c3C(C)C)cc2)cc1OC`, for which the cell viability, % of control (lower = more cytotoxic) amounted to 14.1%.
The result for `CCOC(=O)N1c2ccc(C(F)(F)F)cc2[C@@H](N(Cc2cc(C(F)(F)F)cc(C(F)(F)F)c2)C(=O)OC)C[C@H]1CC` reads 115%; that for `O=C(CCCN1CCN(c2ccc(F)cc2)CC1)NC1c2ccccc2CSc2ccccc21` (stereo unspecified), 91.5%; that for `C[C@@H](O)[C@H]1C(=O)N2C(C(=O)OCOC(=O)C(C)(C)C)=C(SC3CN(C4=NCCS4)C3)[C@H](C)[C@H]12`, 58.2%.
The value for `Oc1cc(O)cc(C=Cc2ccc(O)c(O)c2)c1` was 3.35%; that for `C#CCN(C)CC1=Cc2ccccc2Oc2ccccc21` was 124%.
Turning to `COc1cc(F)c(C(C)C)cc1-c1ccc(C(F)(F)F)cc1CN1C(=O)O[C@H](c2cc(C(F)(F)F)cc(C(F)(F)F)c2)[C@@H]1C`, the cell viability, % of control (lower = more cytotoxic) is 115%.
The result for `O=C(Nc1ccc(OC(F)(F)F)cc1)c1sccc1NCc1ccnc2ccccc12` reads 42.4%; that for `CCc1cccc(CC)c1NC(=O)N1Cc2[nH]nc(NC(=O)c3ccc(N4CCN(C)CC4)cc3)c2C1`, 146%; that for `NC[C@H]1O[C@H](O[C@@H]2[C@@H](O)[C@@H](O[C@H]3O[C@H](CO)[C@@H](O)[C@H](N)[C@@H]3O)[C@H](N)C[C@@H]2N)[C@H](O)[C@@H](O)[C@H]1O`, 161%.
Regarding `C=CC[N+]1([C@H]2C[C@H]3[C@@H]4CC[C@H]5C[C@H](O)[C@@H](N6CCOCC6)C[C@]5(C)[C@@H]4CC[C@]3(C)[C@H]2OC(C)=O)CCCC1`, the cell viability, % of control (lower = more cytotoxic) was 168%.
As for `COc1cc2nccc(Oc3ccc(NC(=O)Nc4cc(C)on4)c(Cl)c3)c2cc1OC`, the cell viability, % of control (lower = more cytotoxic) was 52.1%.
The result for `c1ccc(CNc2nc(N3CCOc4ccccc43)nc3c2CCCC3)cc1` reads 233%; that for `Clc1ccc(C2(c3ccc(-c4cn[nH]c4)cc3)CCNCC2)cc1`, 16.8%; that for `CC=C1C2C=C(C)CC1(N)c1ccc(=O)[nH]c1C2` (stereo unspecified), 164%.
For `O=C(Nc1ccccc1)Nc1ccc(-c2ccc(C(=O)[C@H]3CCC[C@H]3C(=O)O)cc2)cc1`, the cell viability, % of control (lower = more cytotoxic) came out at 28.8%.
Consider `CC[C@H](C=C[C@@H](C)[C@H]1CC[C@H]2[C@@H]3CC=C4C[C@@H](O)CC[C@]4(C)[C@@H]3CC[C@]12C)C(C)C`, for which the cell viability, % of control (lower = more cytotoxic) is 72.7% [at 23.2 µM].
Take `CC=C(C(=CC)c1ccc(O)cc1)c1ccc(O)cc1`: the cell viability, % of control (lower = more cytotoxic) came out at 43.4%.
The value for `COc1ccc(-c2nc3ccc(C4=NNC(=O)CC4C)cc3[nH]2)cc1` (stereo unspecified) was 263%.
`COc1ccc(-c2cc(=O)c3c(O)cc(O[C@@H]4O[C@H](CO[C@@H]5O[C@@H](C)[C@H](O)[C@@H](O)[C@@H]5O)[C@@H](O)[C@H](O)[C@@H]4O)cc3o2)cc1O`: the cell viability, % of control (lower = more cytotoxic) turned out to be 93%.
